Z-score and composite z-score data for 35 molecules are collected here from PubChem BioAssay.

Activity calls are given as the source filed them.

The first experiment in a line: FRG1 expression reporter modulators in myotubes – cell-based, C2C12 myotubes, firefly/Renilla luciferase, luminescence, FRG1 inhibition for FSHD, primary screen (AID 1084). As to conditions: FRG1 promoter luciferase, higher = more signal, called active from +8 up or from −8 down.
Consider `CN(C)CCCC[C@@H]1NC(=O)[C@H]2C[C@@H](C(=O)NCCCCCNC(=O)CS)[C@@H](c3cccc(OCCO)c3)N2C1=O`, for which the z-score was 0.498 (inactive).

As to `O=C(O)[C@@]1(CCS(=O)(=O)c2ccccc2)COC(c2ccc(OCCCO)cc2)=N1`, the z-score is 0.143 (inactive).

With `[N-]=[N+]=NCc1ccccc1[C@@H]1OC(c2ccc(OCCCO)cc2)=N[C@]1(Cc1ccccc1N=[N+]=[N-])C(=O)N1CCOCC1`, the z-score was -0.825 (inactive).

For `CC(C)N1C(=O)[C@@]2(Cc3ccccc31)c1ccccc1C(=O)N(C1CCCCC1)[C@H]2c1ccc(CO)cc1`, the z-score is 0.0117 (inactive).

Consider `CCOC(=O)[C@H]1C/C=C/C[C@H](C(=O)OCC)C(=O)O[C@H]2[C@@H](OC)O[C@H](CO)[C@@H](OC(=O)Nc3ccc(C#N)cc3)[C@@H]2OC1=O`, for which the z-score was -0.1 (inactive).

Regarding `COc1ccc(C(O)C2C=CC3C(=O)N(c4ccccc4)C(=O)C3N2Nc2ccccc2F)cc1OCc1ccccc1` (stereo unspecified), the z-score was 3.15 (inactive).

Take `CN(C)C(=O)[C@]1(Cc2ccccc2CN=[N+]=[N-])N=C(c2ccc(OCCCO)cc2)O[C@@H]1c1ccccc1CN=[N+]=[N-]`: the z-score was -1.45 (inactive).

Take `O=C1NCC(=O)N2[C@@H]1C[C@@H](C(=O)O)[C@H]2c1cccc(OCCO)c1`: the z-score is 3.17 (inactive).

`COCCOC(=O)N1C(=O)[C@@]2(c3cc(C#CC4(O)CCCCCC4)ccc31)[C@H](c1ccc(O)cc1)N1[C@H](c3ccccc3)[C@H](c3ccccc3)OC(=O)[C@H]1[C@@H]2C(=O)Nc1nc2ccccc2s1`: the z-score is 1.41 (inactive).

On to `COCCOC(=O)N1C(=O)[C@@]2(c3cc(C#CCNC(N)=O)ccc31)[C@H](C(=O)NC[C@H](O)c1ccccc1)[C@H]1C(=O)O[C@H](c3ccccc3)[C@H](c3ccccc3)N1[C@@H]2c1ccccc1OCCO`, for which the z-score was -0.864 (inactive).

Consider `O=C(NCc1ccccc1)[C@@]1(CCS(=O)(=O)c2ccccc2)N=C(c2ccc(OCCCO)cc2)O[C@H]1c1ccccc1`, for which the z-score was -2.73 (inactive).

Another experiment is described as follows: small molecules captured by biotinylated probe aFST – biochemical, small-molecule microarray, fluorescence 635/667, stem cell growth factor project, primary screen (AID 1086).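 Also: score merges 667 nm fluorescence with signal-to-noise of each printed compound spot.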 To be noted: higher = more signal.
`CN1C(=O)C2C=CC(C(O)c3cc(C(F)(F)F)cc(C(F)(F)F)c3)N(N3CCCCC3)C2C1=O` (stereo unspecified) showed a composite z-score of 0.498.

The molecule `CC(C)[C@@H](CO)NC(=O)[C@H]1[C@@H](c2ccccc2)N(c2ccccc2)O[C@@H]1C` displayed a composite z-score of -0.0238.

For `COc1cc2c(cc1O)C(C1CC1)N(Cc1cc3c(cc1Br)OCO3)CC2` (stereo unspecified), the composite z-score was -0.734.

Molecule `C=CCNC(=O)[C@H]1[C@@H]2C(=O)O[C@@H](c3ccccc3)[C@@H](c3ccccc3)N2[C@@H](c2ccccc2OCCO)[C@]12C(=O)Nc1ccc(C#CC3=CCCCC3)cc12` gave a composite z-score of 0.185.

`O=C1C2C=CC(C(O)c3ccc(F)cc3)N(Nc3ccccc3F)C2C(=O)N1c1ccccc1` (stereo unspecified) gave a composite z-score of 0.886.

`COc1cc(OC)c(C(O)C2C=CC3C(=O)NC(=O)C3N2Nc2ccc(Cl)cc2Cl)cc1Br` (stereo unspecified) had a composite z-score of 1.58.

Consider `COc1cc2c(cc1O)C=[N+](Cc1cccc(OC(F)(F)F)c1)CC2`, for which the composite z-score is -0.0596.

As to `COc1ccc([Si](C)(C)[C@H]2[C@H](CC(=O)N3Cc4ccccc4C[C@H]3CO)O[C@@]3(C(=O)N(Cc4ccc(N5CCC5=O)cc4)c4ccccc43)[C@@H]2C)cc1`, the composite z-score stood at 0.983.

Consider `Cc1ccc(S[C@]2(C(=O)NCCN3CCOCC3)CC(=O)N(Cc3ccccc3)[C@@H]2c2ccc(CO)cc2I)cc1`, for which the composite z-score was -0.39.

`COCCOC(=O)N1C(=O)[C@@]2(c3cc(C#Cc4ccc(OC)cc4)ccc31)[C@H](C(N)=O)[C@H]1C(=O)O[C@H](c3ccccc3)[C@H](c3ccccc3)N1[C@@H]2c1ccccc1OCCO` registered a composite z-score of 0.433.

As for `[N-]=[N+]=NCc1ccccc1C[C@]1(C(=O)NCC(O)CO)N=C(c2ccc(OCCCO)cc2)O[C@H]1c1ccccc1` (stereo partly specified), the composite z-score stood at 0.506.

In turn, `C#CCN(Cc1ccccc1Br)C(/C=C/c1ccccc1)CO` (stereo unspecified) yielded a composite z-score of -0.481.

In turn, `C#CCN(CC=C(C)C)[C@H](CO)c1ccccc1` came in with a composite z-score of -0.0173.

`COc1ccc([Si](C)(C)[C@H]2[C@H](CCO)O[C@@]3(C(=O)N(Cc4ccc(N5C(=O)COc6ccccc65)cc4)c4ccccc43)[C@@H]2C)cc1` came in with a composite z-score of -0.148.

On to `CO[C@H]1O[C@H](CO)[C@@H](OC(=O)Nc2ccc(Br)cc2)[C@H](OC(=O)c2cc3ccccc3[nH]2)[C@H]1OC(=O)c1cc2ccccc2[nH]1`, for which the composite z-score is 0.237.

Take `CN1C(=O)C2C=CC(C(O)c3ccccc3)N(Nc3ccccc3)C2C1=O` (stereo unspecified): the composite z-score was 0.261.

`COC(=O)[C@@]1(Cc2ccc(F)cc2)[C@H]2c3cc(C(=O)N4CCCC4)n(Cc4ccc(C)o4)c3C[C@H]2CN1C(=O)c1ccccc1` registered a composite z-score of 1.29.

`CCCCC(=C=CC[C@@H](O)c1ccccc1OCCO)CCO` yielded a composite z-score of 0.0797.

The molecule `CC(=O)N1Cc2ccccc2C[C@@]2(COC(c3ccc(OCCCO)cc3)=N2)C1=O` gave a composite z-score of 1.83.

Consider `C[C@]1(C(=O)NC2CC2)c2ccccc2C(=O)N(Cc2cc(C(F)(F)F)cc(C(F)(F)F)c2)[C@H]1c1ccc(CO)cc1`, for which the composite z-score is 0.603.

Regarding `CCCC[C@@H]1C[C@H]1[C@@H](NC(=O)c1ccco1)c1ccc(C(=O)OC)cc1`, the composite z-score was determined as 0.285.

The molecule `C[C@@]1([C@@H](NC(=O)c2ccccc2)c2ccc(-c3ccccc3)cc2)C[C@H]1C1CCCCC1` had a composite z-score of 0.57.

`COCCOC(=O)N1C(=O)[C@@]2(c3cc(C#CC4=CCCCC4)ccc31)[C@H](c1ccc(O)cc1)N1[C@H](c3ccccc3)[C@H](c3ccccc3)OC(=O)[C@H]1[C@@H]2C(N)=O` returned a composite z-score of 0.327.

In turn, `O=C1C2C=CC(C(O)C(c3ccccc3)c3ccccc3)N(n3cnnc3)C2C(=O)N1Cc1ccccc1` (stereo unspecified) returned a composite z-score of 0.578.

As for `CN(C)CCCC[C@@H]1NC(=O)[C@H]2C[C@@H](C(=O)NCCCCCNC(=O)CS)[C@@H](c3cccc(OCCO)c3)N2C1=O`, the composite z-score is 0.0184.

The molecule `O=C(O)[C@@]1(CCS(=O)(=O)c2ccccc2)COC(c2ccc(OCCCO)cc2)=N1` showed a composite z-score of -0.0694.

Molecule `[N-]=[N+]=NCc1ccccc1[C@@H]1OC(c2ccc(OCCCO)cc2)=N[C@]1(Cc1ccccc1N=[N+]=[N-])C(=O)N1CCOCC1` displayed a composite z-score of 1.08.

As to `CC(C)N1C(=O)[C@@]2(Cc3ccccc31)c1ccccc1C(=O)N(C1CCCCC1)[C@H]2c1ccc(CO)cc1`, the composite z-score was -0.123.

Molecule `CCOC(=O)[C@H]1C/C=C/C[C@H](C(=O)OCC)C(=O)O[C@H]2[C@@H](OC)O[C@H](CO)[C@@H](OC(=O)Nc3ccc(C#N)cc3)[C@@H]2OC1=O` came in with a composite z-score of 0.143.

Turning to `COc1ccc(C(O)C2C=CC3C(=O)N(c4ccccc4)C(=O)C3N2Nc2ccccc2F)cc1OCc1ccccc1` (stereo unspecified), the composite z-score was 1.1.

Turning to `CN(C)C(=O)[C@]1(Cc2ccccc2CN=[N+]=[N-])N=C(c2ccc(OCCCO)cc2)O[C@@H]1c1ccccc1CN=[N+]=[N-]`, the composite z-score worked out at 1.64.

`O=C1NCC(=O)N2[C@@H]1C[C@@H](C(=O)O)[C@H]2c1cccc(OCCO)c1`: the composite z-score was 3.63.

Molecule `COCCOC(=O)N1C(=O)[C@@]2(c3cc(C#CC4(O)CCCCCC4)ccc31)[C@H](c1ccc(O)cc1)N1[C@H](c3ccccc3)[C@H](c3ccccc3)OC(=O)[C@H]1[C@@H]2C(=O)Nc1nc2ccccc2s1` displayed a composite z-score of 2.31.

`COCCOC(=O)N1C(=O)[C@@]2(c3cc(C#CCNC(N)=O)ccc31)[C@H](C(=O)NC[C@H](O)c1ccccc1)[C@H]1C(=O)O[C@H](c3ccccc3)[C@H](c3ccccc3)N1[C@@H]2c1ccccc1OCCO` gave a composite z-score of -0.177.

Molecule `O=C(NCc1ccccc1)[C@@]1(CCS(=O)(=O)c2ccccc2)N=C(c2ccc(OCCCO)cc2)O[C@H]1c1ccccc1` showed a composite z-score of 1.6.
